PubChem BioAssay
Calls of active or inactive are those of the source. Unless noted, how the calls were made is not given here.

Experiments:
[1] = test system: Wnt5a (protein binding on small-molecule microarray); assay: small molecules binding Wnt5a protein – biophysical, small-molecule microarray, 635/667 nm fluorescence, primary screen (AID 1142); conditions: 635 nm fluorescence, higher = more signal;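 further: fluorescence read at 667 nm with signal to noise per printed feature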
[2] = ATP-based viability of Huh7 replicon cells – cell-based, CellTiter-Glo luminescence, basal, 48 h, cytotoxicity control for HCV replication inhibitor project, primary screen (AID 1143); conditions: higher = more signal, called active from +8 up or from −8 down;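 further: Huh7 hepatoma cells carrying a hepatitis C replication reporter with no stimulus; test concentration not given here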
[3] = Pseudomonas biofilm growth suppression – PAO1 strain, BacTiter-Glo luminescence, LB-PBS, primary screen (AID 1144); conditions: P. aeruginosa PAO1 biofilm, 12 h, higher = more signal
[4] = basal CRE-LacZ reporter activity in PC12 – cell-based, unstimulated, primary screen (AID 1145); conditions: no forskolin, luminescence, 4.5 h, higher = more signal, called active from +8 up or from −8 down
[5] = forskolin-driven CRE-LacZ activity in PC12 – cell-based, CRE-LacZ reporter, forskolin-stimulated, primary screen (AID 1146); conditions: luminescence, 4.5 h, higher = more signal, called active from +8 up or from −8 down;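 further: PC12 cells with 6xCRE LacZ reporter stimulated by forskolin 10 µM; beta-galactosidase reporter signal reflecting CREB driven transcription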
[6] = molecular target: Streptavidin (Streptomyces avidinii) (UniProt P22629); assay: compounds binding control protein streptavidin – biophysical, small-molecule microarray, 635/667 nm fluorescence, artefact control for SMM compound annotation, primary screen (AID 1147); conditions: higher = more signal;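 further: signal reflects streptavidin binding to arrayed compounds as a control protein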
[7] = probe aInhba binding on compound microarray – biochemical, small-molecule microarray, 635/667 nm fluorescence, primary screen (AID 1148); conditions: higher = more signal;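 further: score merges 667nm spot fluorescence with signal-to-noise for antibody binding to printed compounds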
[8] = molecular target: Torsin-1A (Homo sapiens) (UniProt O14656); assay: TOR1A wild-type binding on microarray – cell lysate, small-molecule microarray, lysate, 635/667 nm, primary screen (AID 1149); conditions: COS7 hTOR1A-WT lysate, 635 nm fluorescence, higher = more signal
[9] = molecular target: Torsin-1A (Homo sapiens) (UniProt O14656); assay: torsin A mutant lysate binding on microarrays – cell lysate, small-molecule microarray, COS7 lysate, 635/667 nm fluorescence, primary screen (AID 1150); conditions: COS7 hTOR1A mutant lysate, 635 nm fluorescence, higher = more signal;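 further: score pools 667 nm emission and signal to noise measuring lysate protein binding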
[10] = test system: Sonic hedgehog protein (Shh); assay: Sonic hedgehog microarray binding compounds – biochemical, small-molecule microarray, 635/667 nm fluorescence, primary screen (AID 1151); conditions: 635 nm fluorescence, higher = more signal;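 further: Shh protein binding to compounds spotted on small-molecule microarray slides; score combines spot fluorescence intensity with signal-to-noise across triplicate slides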
[11] = optical density shifts of acrAB sulA E. coli – strain DRC41, OD650, 48 h, E. coli filamentation inducer project, primary screen (AID 1152); conditions: higher = more signal, called active from +8 up or from −8 down;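 further: E. coli MC1000 strain DRC41 lacking acrAB efflux pump and sulA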
[12] = probe aLefty1 binding on compound microarray – biochemical, small-molecule microarray, 635/667 nm fluorescence, primary screen (AID 1153); conditions: higher = more signal;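 further: score merges spot fluorescence with signal-to-noise ratio from the scanned slide images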
[13] = plasmodial surface anion channel blockers, osmotic lysis – cell-based, P. falciparum Indochina, OD700, 1 h, primary screen (AID 1154); conditions: P. falciparum Indochina infected RBC osmotic lysis, higher = more signal, called active from +8 up or from −8 down
[14] = plasmodial surface anion channel blockers, osmotic lysis – cell-based, P. falciparum Indochina, OD700, 2 h, primary screen (AID 1155);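 further: lysis reports solute entry through the parasite surface anion channel PSAC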; conditions: P. falciparum Indochina infected erythrocytes, higher = more signal, called active from +8 up or from −8 down
[15] = changes in parasitized red cell lysis, either direction – P. falciparum Indochina, OD700, 3 h, PSAC antagonist project, primary screen (AID 1156); conditions: P. falciparum-infected erythrocytes, osmotic lysis, higher = more signal, called active from +8 up or from −8 down
[16] = plasmodial surface anion channel blockers, osmotic lysis – cell-based, P. falciparum Indochina, OD700, 18 h, primary screen (AID 1157); conditions: P. falciparum Indochina infected erythrocytes, osmotic lysis OD700, 18 h; higher = more signal, called active from +8 up or from −8 down
[17] = S6 kinase pathway phospho-S6 level changes – cell-based, A549, cytoblot, luminescence, serum-stimulated, primary screen (AID 1158); conditions: 5 h, higher = more signal;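 further: serum-stimulated A549 lung adenocarcinoma cells; signal is phosphorylated S6 detected by cytoblot immunostaining with HRP secondary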
[18] = molecular target: NADPH oxidase 2 (Homo sapiens) (UniProt P04839); assay: compounds shifting NOX2 Amplex Red fluorescence – cell-based, HEK293-NOX2, PMA-stimulated, NOX inhibitor project, primary screen (AID 1159); conditions: 45 min, higher = more signal, called active from +8 up or from −8 down; further: test concentration not given here
[19] = molecular target: NADPH oxidase 4 (Homo sapiens) (UniProt Q9NPH5); assay: compounds shifting NOX4 Amplex Red fluorescence – cell-based, HEK293-NOX4, tetracycline-induced, NOX inhibitor project, primary screen (AID 1160); conditions: HEK293-NOX4, Amplex Red H2O2 fluorescence, 45 min; higher = more signal, called active from +8 up or from −8 down
[20] = molecular target: NADPH oxidase 5 (Homo sapiens) (UniProt Q96PH1); assay: compounds shifting NOX5 Amplex Red fluorescence – cell-based, HEK293-NOX5, NOX inhibitor project, primary screen (AID 1161); conditions: HEK293-NOX5, ionomycin, 45 min, higher = more signal
Chain of NADPH oxidase 5 (Homo sapiens) (Q96PH1 whole entry, looked up): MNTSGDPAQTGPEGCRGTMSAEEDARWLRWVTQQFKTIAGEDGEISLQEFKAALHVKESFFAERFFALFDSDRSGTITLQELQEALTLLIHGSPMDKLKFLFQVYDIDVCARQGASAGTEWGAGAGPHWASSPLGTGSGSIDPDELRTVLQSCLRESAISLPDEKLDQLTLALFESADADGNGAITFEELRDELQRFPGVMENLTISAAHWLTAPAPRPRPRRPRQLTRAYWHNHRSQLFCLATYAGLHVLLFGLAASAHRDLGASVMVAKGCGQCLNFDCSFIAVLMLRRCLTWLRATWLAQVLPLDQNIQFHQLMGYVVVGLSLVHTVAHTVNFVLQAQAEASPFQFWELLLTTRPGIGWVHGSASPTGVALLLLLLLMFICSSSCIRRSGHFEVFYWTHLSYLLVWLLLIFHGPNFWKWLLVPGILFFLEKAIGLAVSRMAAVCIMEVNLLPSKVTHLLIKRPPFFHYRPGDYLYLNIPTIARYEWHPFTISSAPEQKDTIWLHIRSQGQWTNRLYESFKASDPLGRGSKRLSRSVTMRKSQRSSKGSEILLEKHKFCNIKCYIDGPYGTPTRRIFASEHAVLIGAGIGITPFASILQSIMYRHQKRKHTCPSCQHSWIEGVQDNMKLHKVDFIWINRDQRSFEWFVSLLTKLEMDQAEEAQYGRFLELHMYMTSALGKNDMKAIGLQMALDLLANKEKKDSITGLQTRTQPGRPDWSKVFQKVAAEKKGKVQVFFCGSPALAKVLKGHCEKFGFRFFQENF

Chain of Streptavidin (Streptomyces avidinii) (P22629 whole entry, looked up): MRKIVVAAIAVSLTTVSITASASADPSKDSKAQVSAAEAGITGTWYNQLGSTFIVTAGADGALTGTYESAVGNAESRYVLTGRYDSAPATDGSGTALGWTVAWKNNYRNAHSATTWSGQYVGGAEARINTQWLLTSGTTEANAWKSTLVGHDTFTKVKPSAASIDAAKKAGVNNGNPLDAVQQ
Chain of Torsin-1A (Homo sapiens) (O14656 whole entry, looked up): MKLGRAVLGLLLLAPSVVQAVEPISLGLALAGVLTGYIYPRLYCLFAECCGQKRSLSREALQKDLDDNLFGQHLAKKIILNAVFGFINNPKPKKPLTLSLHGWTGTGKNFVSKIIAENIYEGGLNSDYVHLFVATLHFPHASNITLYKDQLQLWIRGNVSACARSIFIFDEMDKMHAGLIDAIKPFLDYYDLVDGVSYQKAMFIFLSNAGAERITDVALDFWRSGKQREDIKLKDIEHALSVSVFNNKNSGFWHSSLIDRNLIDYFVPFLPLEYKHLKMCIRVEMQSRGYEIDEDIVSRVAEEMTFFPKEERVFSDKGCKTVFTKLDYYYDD
Chain of NADPH oxidase 4 (Homo sapiens) (Q9NPH5 whole entry, looked up): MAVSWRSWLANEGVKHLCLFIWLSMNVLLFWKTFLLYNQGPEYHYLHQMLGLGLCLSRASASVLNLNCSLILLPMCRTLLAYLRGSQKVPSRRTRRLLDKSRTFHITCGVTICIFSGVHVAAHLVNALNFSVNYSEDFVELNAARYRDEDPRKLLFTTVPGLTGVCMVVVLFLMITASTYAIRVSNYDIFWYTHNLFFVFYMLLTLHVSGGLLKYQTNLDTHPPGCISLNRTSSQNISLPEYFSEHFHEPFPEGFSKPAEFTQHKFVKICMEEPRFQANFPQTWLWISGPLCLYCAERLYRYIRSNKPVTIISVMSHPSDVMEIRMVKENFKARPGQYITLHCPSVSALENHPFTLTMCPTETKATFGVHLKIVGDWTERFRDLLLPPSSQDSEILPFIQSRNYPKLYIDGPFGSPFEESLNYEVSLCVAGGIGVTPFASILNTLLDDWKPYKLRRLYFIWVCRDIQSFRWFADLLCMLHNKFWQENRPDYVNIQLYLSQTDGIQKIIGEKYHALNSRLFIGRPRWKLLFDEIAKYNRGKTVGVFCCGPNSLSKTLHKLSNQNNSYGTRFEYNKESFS
Chain of NADPH oxidase 2 (Homo sapiens) (P04839 whole entry, looked up): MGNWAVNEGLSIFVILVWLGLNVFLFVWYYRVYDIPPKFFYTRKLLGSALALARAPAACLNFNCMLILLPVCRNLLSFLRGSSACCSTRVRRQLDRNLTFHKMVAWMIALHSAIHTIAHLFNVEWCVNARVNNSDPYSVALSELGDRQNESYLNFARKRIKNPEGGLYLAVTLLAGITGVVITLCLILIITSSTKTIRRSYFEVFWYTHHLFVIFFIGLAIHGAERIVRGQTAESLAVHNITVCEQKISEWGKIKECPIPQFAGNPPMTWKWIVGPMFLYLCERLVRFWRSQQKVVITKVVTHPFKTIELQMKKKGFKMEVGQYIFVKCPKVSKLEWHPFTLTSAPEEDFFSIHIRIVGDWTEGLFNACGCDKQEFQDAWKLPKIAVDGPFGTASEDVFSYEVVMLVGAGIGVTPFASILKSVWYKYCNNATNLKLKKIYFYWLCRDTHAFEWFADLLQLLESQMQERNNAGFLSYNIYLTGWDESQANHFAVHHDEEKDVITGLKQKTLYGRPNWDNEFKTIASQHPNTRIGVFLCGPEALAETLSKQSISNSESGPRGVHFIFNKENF

Row | SMILES | composite z-score [1] | z-score [2] | z-score [3] | z-score [4] | z-score [5] | composite z-score [6] | composite z-score [7] | composite z-score [8] | composite z-score [9] | composite z-score [10] | z-score [11] | composite z-score [12] | z-score [13] | z-score [14] | z-score [15] | z-score [16] | z-score [17] | z-score [18] | z-score [19] | z-score [20]
1 | COCCCNC(=O)[C@]1(CCC(=O)OC(C)(C)C)N=C(c2ccc(OCCCO)cc2)O[C@@H]1c1ccccc1N=[N+]=[N-] | 0.951 | -1.41 (inactive) | -1.67 (inactive) | -0.482 (inactive) | -0.478 (inactive) | 1.45 | 0.283 | 1.54 | 1.1 | -0.2 | 0.734 (inactive) | 0.483 | 32.7 (active) | 29.9 (active) | 4.05 (inactive) | 7.68 (inactive) | 0.0838 | -2.44 (inactive) | 1.59 (inactive) | -2.19
2 | COCCOC(=O)N1C(=O)[C@@]2(c3cc(C#Cc4ccc(OC)cc4)ccc31)[C@H](C(=O)N1CCN(c3ncccn3)CC1)[C@H]1C(=O)O[C@H](c3ccccc3)[C@H](c3ccccc3)N1[C@@H]2c1ccc(OCCO)cc1 | 0.044 | -0.151 (inactive) | -0.118 (inactive) | -0.606 (inactive) | -0.242 (inactive) | 0.531 | 0.397 | -0.0983 | 0.33 | 1 | -0.541 (inactive) | 0.327 | 10.1 (active) | 2.52 (inactive) | 0.493 (inactive) | 1.04 (inactive) | -0.21 | 1.51 (inactive) | 0.337 (inactive) | -0.0992
3 | CC=CC1=C(CO)[C@H](O)[C@H]2O[C@H]2[C@H]1O | 0.261 | 0.678 (inactive) | 1.58 (inactive) | 0.292 (inactive) | 0.798 (inactive) | 0.082 | -0.0719 | 0.769 | -0.0205 | 1.14 | -0.147 (inactive) | -0.45 | -0.528 (inactive) | -0.52 (inactive) | -0.382 (inactive) | -0.342 (inactive) | 0.318 | 1.94 (inactive) | -1.82 (inactive) | -0.768
4 | Cn1cccc1C(O)C1C=CC2C(=O)NC(=O)C2N1Nc1ccccn1 (stereo not given) | 0.0956 | -3.04 (inactive) | 0.465 (inactive) | -0.326 (inactive) | 0.583 (inactive) | 0.126 | -0.231 | 0.3 | 0.197 | 0.64 | -1.07 (inactive) | -0.289 | 2.33 (inactive) | 2.41 (inactive) | 0.801 (inactive) | 1.49 (inactive) | -1.14 | -2.54 (inactive) | -4.94 (inactive) | -5.28
5 | CN1C(=O)C2C=CC(C(O)c3ccc(I)cc3)N(NC(=O)OC(C)(C)C)C2C1=O (stereo not given) | 0.0527 | 0.6 (inactive) | 0.155 (inactive) | -0.515 (inactive) | 0.699 (inactive) | 0.323 | 0.274 | -0.042 | 0.447 | -0.436 | -1.55 (inactive) | 0.317 | 0.365 (inactive) | 0.214 (inactive) | -0.43 (inactive) | 1 (inactive) | -1.09 | -1.01 (inactive) | -0.982 (inactive) | -0.411
6 | CCCC=C(CCC)[C@@H](NC(=O)c1ccc(-c2ccccc2)cc1)c1ccc(C(=O)OC)cc1 | -0.0745 | -0.116 (inactive) | 0.29 (inactive) | 0.576 (inactive) | 0.381 (inactive) | 1.09 | 0.0872 | -0.162 | 0.0735 | -0.809 | -1.23 (inactive) | 0.547 | 0.626 (inactive) | 0.453 (inactive) | -0.104 (inactive) | 0.987 (inactive) | 0.692 | -0.0895 (inactive) | 1.13 (inactive) | 1.81
7 | CC(C)(C)N1CC=CC23O[C@@H]4C=CCCOC(=O)C4[C@H]2C(=O)N(CCCCCO)[C@@H]3C1=O (stereo not given in full) | 0.37 | -0.128 (inactive) | -0.174 (inactive) | 0.333 (inactive) | -0.329 (inactive) | -0.102 | 0.214 | 1.11 | 0.879 | 0.992 | 0.499 (inactive) | 0.0919 | 1.03 (inactive) | 0.396 (inactive) | 1.98 (inactive) | 0.159 (inactive) | -0.186 | 1.26 (inactive) | 0.385 (inactive) | 1.75
8 | O[C@@H](Cc1ccccc1)[C@H]1C2C=CCCC(c3ccccc3)=C2CN1Cc1cccc(Cl)c1 (stereo not given in full) | 0.0825 | -1.31 (inactive) | -0.577 (inactive) | 2.58 (inactive) | 1.44 (inactive) | 0.26 | 0.0355 | 0.762 | 0.144 | 0.733 | 3.28 (inactive) | -0.104 | 4.33 (inactive) | 0.669 (inactive) | 1.16 (inactive) | 0.476 (inactive) | 0.459 | -0.384 (inactive) | -0.868 (inactive) | -0.41
9 | CC[C@@H](c1ccccc1)n1c(=O)n2n(c1=O)[C@H]1[C@H](O)[C@@H]3O[C@@H]3C(=NOCC(C)C)[C@H]1CC2 | -0.11 | 0.529 (inactive) | 0.51 (inactive) | 0.786 (inactive) | 0.671 (inactive) | -0.36 | -0.0405 | -0.132 | -0.115 | 0.636 | -1.11 (inactive) | -0.0508 | -0.0462 (inactive) | -0.155 (inactive) | 0.282 (inactive) | -0.0656 (inactive) | 0.123 | 1.72 (inactive) | 0.386 (inactive) | 0.371
